From PubChem BioAssay (EPA / NIEHS) come the findings set out here.

The target in assay [1] is human Protein Phosphatase, Mg2+/Mn2+ Dependent 1A (PPM1A), PPM1A (gene 5494) (UniProt P35813). Briefly: NVS_ENZ_hPPM1A: NovaScreen (NVS) Enzymatic Assay for human Protein Phosphatase, Mg2+/Mn2+ Dependent 1A (PPM1A) (AID 2283198). The method in brief: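 Primary screen in duplicate at 25 uM, with actives then titrated to a maximum of 50 uM. Recombinant PPM1A dephosphorylation of fluorescent substrate measured at 1 h, with substrate and product separated by mobility shift; inhibition fitted against DMSO.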

Assay [2] has as its target Serine/threonine-protein phosphatase PP1-alpha catalytic subunit (Homo sapiens) (UniProt P62136). In words: NVS_ENZ_hPPP1CA: NovaScreen (NVS) Enzymatic Assay for human Protein Phosphatase 1 Aatalytic subunit Alpha (PPP1CA) (AID 2283200). The method in brief: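 Chemicals were first screened in duplicate at 25 uM, and those passing threshold (e.g. 30% inhibition) were run as concentration series to 50 uM. Cell-free recombinant protein, 1.33 h read, fluorescent substrate/product mobility-shift detection, normalised to DMSO.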

In assay [3] the target is human Protein Tyrosine Phosphatase Non-receptor Type 6 (PTPN6), PTPN6 (gene 5777) (UniProt P29350). Briefly: NVS_ENZ_hPTPN6: NovaScreen (NVS) Enzymatic Assay for human Protein Tyrosine Phosphatase Non-receptor Type 6 (PTPN6) (AID 2283210). The method in brief: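 Recombinant human PTPN6 from SF9 cells, enzyme activity followed by fluorescence after mobility-shift separation of substrate and product at 1.33 h. Chemicals first tested at a single 25 uM in duplicate, then confirmed across concentration series; loss of signal relative to DMSO.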

The target of assay [4] is human Phosphoinositide 3-kinase alpha (PI3Ka), PIK3CA (gene 5290) (UniProt P42336). In words: NVS_ENZ_hPI3Ka: NovaScreen (NVS) Enzymatic Assay for human Phosphoinositide 3-kinase alpha (PI3Ka) (AID 2283196). The method in brief:
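Enzyme activity as fluorescence after mobility-shift separation of substrate and product, 1 h reaction, recombinant human PI3Kα; concentration-response to 50 uM max for chemicals passing a 25 uM duplicate screen.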

Assay [5] has as its target Tyrosine-protein phosphatase non-receptor type 13 (Homo sapiens) (UniProt Q12923). Briefly: NVS_ENZ_hPTPN13: NovaScreen (NVS) Enzymatic Assay for human Protein Tyrosine Phosphatase Non-receptor Type 13 (PTPN13) (AID 2283205). The method in brief:
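Screened first at a single 25 uM in duplicate; compounds passing the threshold (e.g. 30% inhibition) were rerun in concentration series, top 50 uM. Recombinant enzyme, fluorescent substrate, mobility-shift separation, 0.5 h read. Data fitted as inhibition relative to DMSO.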

Assay [6] addresses human Protein Tyrosine Phosphatase Non-receptor Type 2 (PTPN2), PTPN2 (gene 5771) (UniProt P17706). In words: NVS_ENZ_hPTPN2: NovaScreen (NVS) Enzymatic Assay for human Protein Tyrosine Phosphatase Non-receptor Type 2 (PTPN2) (AID 2283207). The method in brief:
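Activity measured as fluorescence after mobility-shift separation of substrate and product, 1 h after compound. Duplicate single-point 25 uM primary testing, concentration series for actives; inhibition scored as signal loss relative to DMSO baseline.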

Assay [7] addresses human Protein Tyrosine Phosphatase Non-receptor Type 4 (PTPN4), PTPN4 (gene 5775) (UniProt P29074). Briefly: NVS_ENZ_hPTPN4: NovaScreen (NVS) Enzymatic Assay for human Protein Tyrosine Phosphatase Non-receptor Type 4 (PTPN4) (AID 2283208). The method in brief:
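Screened in duplicate at 25 uM, with hits then titrated to a top concentration of 50 uM. Recombinant Sf9-derived PTPN4 turnover was read by fluorescence with electrophoretic separation, 1.33 h after compound addition. DMSO served as baseline.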

The target of assay [8] is human Protein Tyrosine Phosphatase Receptor Type M (PTPRM), PTPRM (gene 5797) (UniProt P28827). Briefly: NVS_ENZ_hPTPRM: NovaScreen (NVS) Enzymatic Assay for human Protein Tyrosine Phosphatase Receptor Type M (PTPRM) (AID 2283215). The method in brief:
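Read-out is fluorescence after electrophoretic separation of substrate and product, taken 1.33 h post-dosing with recombinant enzyme. Compounds screened at 25 uM in duplicate, then concentration series for actives; activity as signal loss relative to DMSO.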

Assay [9] has as its target human Raf-1 Proto-Oncogene, serine/threonine Kinase (RAF1), RAF1 (gene 5894) (UniProt P04049). Briefly: NVS_ENZ_hRAF1: NovaScreen (NVS) Enzymatic Assay for human Raf-1 Proto-Oncogene, serine/threonine Kinase (RAF1) (AID 2283216). The method in brief:
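Single-point screening at 25 uM (duplicate), followed by singleton concentration-response to 50 uM maximum for chemicals exceeding threshold. Enzyme activity from fluorescent substrate-product mobility-shift separation after 1 h, relative to DMSO.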

For assay [10], the target named is human Protein Tyrosine Phosphatase Non-receptor Type 1 (PTPN1), PTPN1 (gene 5770) (UniProt P18031). In words: NVS_ENZ_hPTPN1: NovaScreen (NVS) Enzymatic Assay for human Protein Tyrosine Phosphatase Non-receptor Type 1 (PTPN1) (AID 2283201). The method in brief: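 Chemicals were first tested in duplicate at 25 uM, and those passing threshold went on to singleton concentration series topping at 50 uM. Recombinant enzyme, specific substrate, product separated by mobility shift, fluorescence read at 1.33 h; activity loss relative to DMSO.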

The target in assay [11] is Tyrosine-protein phosphatase non-receptor type 11 (Homo sapiens) (UniProt Q06124). Briefly: NVS_ENZ_hPTPN11: NovaScreen (NVS) Enzymatic Assay for human Protein Tyrosine Phosphatase Non-receptor Type 11 (PTPN11) (AID 2283202). The method in brief:
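Compounds first tested in duplicate at 25 uM; those reaching ~30% inhibition rerun in singleton concentration-response, top 50 uM. Phosphatase activity measured after 0.5 h by fluorescence with mobility-shift separation, relative to DMSO.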

For assay [12], the target named is human Protein Tyrosine Phosphatase Receptor Type C (PTPRC), PTPRC (gene 5788) (UniProt P08575). In words: NVS_ENZ_hPTPRC: NovaScreen (NVS) Enzymatic Assay for human Protein Tyrosine Phosphatase Receptor Type C (PTPRC) (AID 2283212). The method in brief:
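Absorbance-based phosphatase activity of human PTPRC protein extracted from yeast was measured 1 h post-dosing. Compounds first tested at 25 uM in duplicate, then those passing threshold in singleton concentration series to 50 uM.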

Assay [13] concerns the target human Rho Associated Coiled-coil Containing Protein Kinase 1 (ROCK1), ROCK1 (gene 6093) (UniProt Q13464). In words: NVS_ENZ_hROCK1: NovaScreen (NVS) Enzymatic Assay for human Rho Associated Coiled-coil Containing Protein Kinase 1 (ROCK1) (AID 2283214). The method in brief: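 Compounds first run in duplicate at 25 uM against recombinant human ROCK1, then followed in concentration series. Kinase activity was read 1 h post-dosing by fluorescence with mobility-shift separation, as signal loss relative to DMSO.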

In assay [14] the target is human Protein Tyrosine Phosphatase Non-receptor Type 9 (PTPN9), PTPN9 (gene 5780) (UniProt P43378). In words: NVS_ENZ_hPTPN9: NovaScreen (NVS) Enzymatic Assay for human Protein Tyrosine Phosphatase Non-receptor Type 9 (PTPN9) (AID 2283209). The method in brief:
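Sf9-expressed enzyme in a cell-free assay, fluorescence read 1.33 h after dosing with mobility-shift separation of substrate and product. Tested at 25 uM in duplicate, then up to 50 uM; signal loss versus DMSO.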

Assay [15] addresses human Phosphatase and Tensin Homolog (PTEN), PTEN (gene 5728) (UniProt P60484). Briefly: NVS_ENZ_hPTEN: NovaScreen (NVS) Enzymatic Assay for human Phosphatase and Tensin Homolog (PTEN) (AID 2283203). The method in brief: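 Loss of fluorescent product signal after mobility-shift separation reports PTEN activity, recombinant human enzyme, 1 h after compound addition. Single 25 uM duplicate screen, then concentration-response on actives; DMSO baseline.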

For assay [16], the target named is human Protein Tyrosine Phosphatase Receptor Type B (PTPRB), PTPRB (gene 5787) (UniProt P23467). In words: NVS_ENZ_hPTPRB: NovaScreen (NVS) Enzymatic Assay for human Protein Tyrosine Phosphatase Receptor Type B (PTPRB) (AID 2283211). The method in brief: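 Recombinant human PTPRB with a fluorescent substrate, product separated by electrophoretic mobility shift; read 1 h after dosing. Primary screen in duplicate at 25 uM; actives then retested in concentration series; loss of signal versus DMSO.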

Inconclusive results are not listed. Active and inactive are the calls of the source. How the source made its calls: active means hit-call score of the fitted dose curve at least 0.9, where 1 is the maximum; inconclusive means response in the unintended direction; inactive means score below 0.9.

Sequence of human Protein Phosphatase, Mg2+/Mn2+ Dependent 1A (PPM1A), PPM1A (gene 5494) (P35813 whole entry, looked up): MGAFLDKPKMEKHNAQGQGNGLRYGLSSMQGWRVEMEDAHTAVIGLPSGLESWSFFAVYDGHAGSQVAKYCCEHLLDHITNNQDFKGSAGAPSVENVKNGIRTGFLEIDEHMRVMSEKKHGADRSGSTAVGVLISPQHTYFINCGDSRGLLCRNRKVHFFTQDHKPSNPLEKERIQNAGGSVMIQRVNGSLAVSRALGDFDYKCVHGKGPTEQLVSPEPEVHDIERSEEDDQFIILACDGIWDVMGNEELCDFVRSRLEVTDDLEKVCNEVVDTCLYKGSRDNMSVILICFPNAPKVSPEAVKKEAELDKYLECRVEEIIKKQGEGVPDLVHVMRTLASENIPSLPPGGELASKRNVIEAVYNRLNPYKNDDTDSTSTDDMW
Sequence of human Protein Tyrosine Phosphatase Non-receptor Type 2 (PTPN2), PTPN2 (gene 5771) (P17706 whole entry, looked up): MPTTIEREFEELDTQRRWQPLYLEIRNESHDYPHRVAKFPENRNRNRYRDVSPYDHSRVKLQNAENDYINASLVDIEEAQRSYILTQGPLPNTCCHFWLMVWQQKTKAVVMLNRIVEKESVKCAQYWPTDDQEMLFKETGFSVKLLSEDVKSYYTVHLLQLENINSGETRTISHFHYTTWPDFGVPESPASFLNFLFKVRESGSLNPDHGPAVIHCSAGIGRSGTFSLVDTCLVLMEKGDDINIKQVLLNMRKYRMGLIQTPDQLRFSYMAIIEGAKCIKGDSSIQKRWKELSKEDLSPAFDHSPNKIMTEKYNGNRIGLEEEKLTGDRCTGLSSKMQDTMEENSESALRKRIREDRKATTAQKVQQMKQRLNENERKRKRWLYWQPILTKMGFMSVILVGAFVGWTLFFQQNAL
Sequence of Serine/threonine-protein phosphatase PP1-alpha catalytic subunit (Homo sapiens) (P62136 whole entry, looked up): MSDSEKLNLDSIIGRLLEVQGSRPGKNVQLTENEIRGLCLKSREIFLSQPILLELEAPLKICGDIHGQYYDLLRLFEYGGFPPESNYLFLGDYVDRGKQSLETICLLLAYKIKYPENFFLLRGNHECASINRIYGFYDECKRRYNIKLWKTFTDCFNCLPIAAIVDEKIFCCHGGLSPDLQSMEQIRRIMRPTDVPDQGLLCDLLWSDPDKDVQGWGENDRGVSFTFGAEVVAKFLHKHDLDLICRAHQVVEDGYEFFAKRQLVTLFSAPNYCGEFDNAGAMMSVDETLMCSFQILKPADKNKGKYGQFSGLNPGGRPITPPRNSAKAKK
Sequence of human Protein Tyrosine Phosphatase Non-receptor Type 4 (PTPN4), PTPN4 (gene 5775) (P29074 whole entry, looked up): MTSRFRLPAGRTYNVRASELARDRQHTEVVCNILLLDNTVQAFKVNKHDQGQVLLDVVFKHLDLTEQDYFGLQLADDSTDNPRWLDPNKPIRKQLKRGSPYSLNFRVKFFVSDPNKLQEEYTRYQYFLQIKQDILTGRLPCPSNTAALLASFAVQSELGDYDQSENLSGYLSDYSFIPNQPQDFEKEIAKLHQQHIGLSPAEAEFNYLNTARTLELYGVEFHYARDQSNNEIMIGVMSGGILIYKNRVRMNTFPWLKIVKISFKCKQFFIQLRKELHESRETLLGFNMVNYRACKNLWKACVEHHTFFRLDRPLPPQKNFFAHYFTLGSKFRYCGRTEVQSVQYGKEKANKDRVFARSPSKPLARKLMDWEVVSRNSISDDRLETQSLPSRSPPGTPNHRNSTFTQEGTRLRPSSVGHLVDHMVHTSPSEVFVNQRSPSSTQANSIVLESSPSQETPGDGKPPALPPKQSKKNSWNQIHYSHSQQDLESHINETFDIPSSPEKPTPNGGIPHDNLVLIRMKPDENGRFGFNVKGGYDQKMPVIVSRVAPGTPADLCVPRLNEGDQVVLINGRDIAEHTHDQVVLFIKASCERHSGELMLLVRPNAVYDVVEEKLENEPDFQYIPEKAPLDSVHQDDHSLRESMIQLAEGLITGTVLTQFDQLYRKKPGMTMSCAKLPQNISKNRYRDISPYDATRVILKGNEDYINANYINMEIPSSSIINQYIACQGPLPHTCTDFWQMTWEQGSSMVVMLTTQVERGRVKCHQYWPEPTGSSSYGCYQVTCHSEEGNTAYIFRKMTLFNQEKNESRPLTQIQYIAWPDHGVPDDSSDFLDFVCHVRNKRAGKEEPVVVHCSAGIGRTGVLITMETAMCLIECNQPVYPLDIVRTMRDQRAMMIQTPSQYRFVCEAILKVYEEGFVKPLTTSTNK
Sequence of human Raf-1 Proto-Oncogene, serine/threonine Kinase (RAF1), RAF1 (gene 5894) (P04049 whole entry, looked up): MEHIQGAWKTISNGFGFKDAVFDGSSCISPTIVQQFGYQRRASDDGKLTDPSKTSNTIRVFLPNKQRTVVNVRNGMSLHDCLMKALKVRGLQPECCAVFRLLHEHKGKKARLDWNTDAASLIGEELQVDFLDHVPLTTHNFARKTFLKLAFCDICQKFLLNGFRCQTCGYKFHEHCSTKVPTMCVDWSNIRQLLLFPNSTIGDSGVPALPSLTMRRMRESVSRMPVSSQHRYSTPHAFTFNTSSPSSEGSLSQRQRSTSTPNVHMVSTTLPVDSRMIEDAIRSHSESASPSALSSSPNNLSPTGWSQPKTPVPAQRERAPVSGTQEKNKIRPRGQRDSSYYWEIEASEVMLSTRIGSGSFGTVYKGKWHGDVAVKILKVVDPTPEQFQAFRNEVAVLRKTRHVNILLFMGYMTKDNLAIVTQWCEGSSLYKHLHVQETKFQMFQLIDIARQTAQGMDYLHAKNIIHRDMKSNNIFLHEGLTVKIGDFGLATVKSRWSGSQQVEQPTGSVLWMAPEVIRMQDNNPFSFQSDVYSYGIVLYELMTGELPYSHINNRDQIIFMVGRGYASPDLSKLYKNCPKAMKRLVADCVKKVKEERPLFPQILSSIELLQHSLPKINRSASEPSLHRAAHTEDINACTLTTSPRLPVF
Sequence of human Protein Tyrosine Phosphatase Non-receptor Type 1 (PTPN1), PTPN1 (gene 5770) (P18031 whole entry, looked up): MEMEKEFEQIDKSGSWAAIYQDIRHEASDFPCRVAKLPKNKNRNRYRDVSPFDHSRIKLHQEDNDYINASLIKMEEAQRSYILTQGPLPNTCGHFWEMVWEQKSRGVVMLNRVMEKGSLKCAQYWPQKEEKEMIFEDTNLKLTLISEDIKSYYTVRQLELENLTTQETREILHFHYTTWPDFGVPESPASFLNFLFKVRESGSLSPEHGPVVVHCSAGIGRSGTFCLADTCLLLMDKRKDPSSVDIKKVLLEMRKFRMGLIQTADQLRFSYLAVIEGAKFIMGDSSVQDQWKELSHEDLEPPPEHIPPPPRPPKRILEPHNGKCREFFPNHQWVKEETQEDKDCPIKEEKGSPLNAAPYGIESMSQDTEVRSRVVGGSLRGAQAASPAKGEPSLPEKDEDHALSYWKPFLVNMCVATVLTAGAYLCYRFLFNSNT
Sequence of human Protein Tyrosine Phosphatase Non-receptor Type 6 (PTPN6), PTPN6 (gene 5777) (P29350 whole entry, looked up): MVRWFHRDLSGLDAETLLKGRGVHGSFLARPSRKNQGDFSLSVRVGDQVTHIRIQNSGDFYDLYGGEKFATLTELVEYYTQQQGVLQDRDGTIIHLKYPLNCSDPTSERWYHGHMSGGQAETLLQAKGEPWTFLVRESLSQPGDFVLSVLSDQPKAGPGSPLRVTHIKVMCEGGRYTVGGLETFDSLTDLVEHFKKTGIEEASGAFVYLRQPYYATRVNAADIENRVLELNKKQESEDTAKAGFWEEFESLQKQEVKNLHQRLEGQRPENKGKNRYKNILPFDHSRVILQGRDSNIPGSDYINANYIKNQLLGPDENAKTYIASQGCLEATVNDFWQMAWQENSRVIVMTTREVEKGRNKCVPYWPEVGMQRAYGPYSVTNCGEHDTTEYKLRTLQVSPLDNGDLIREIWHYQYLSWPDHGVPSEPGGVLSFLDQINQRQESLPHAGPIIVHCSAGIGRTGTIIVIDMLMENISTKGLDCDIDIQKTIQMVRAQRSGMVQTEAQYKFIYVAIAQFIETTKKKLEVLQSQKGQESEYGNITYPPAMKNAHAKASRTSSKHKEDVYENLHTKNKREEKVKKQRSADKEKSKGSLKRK
Sequence of human Protein Tyrosine Phosphatase Non-receptor Type 9 (PTPN9), PTPN9 (gene 5780) (P43378 whole entry, looked up): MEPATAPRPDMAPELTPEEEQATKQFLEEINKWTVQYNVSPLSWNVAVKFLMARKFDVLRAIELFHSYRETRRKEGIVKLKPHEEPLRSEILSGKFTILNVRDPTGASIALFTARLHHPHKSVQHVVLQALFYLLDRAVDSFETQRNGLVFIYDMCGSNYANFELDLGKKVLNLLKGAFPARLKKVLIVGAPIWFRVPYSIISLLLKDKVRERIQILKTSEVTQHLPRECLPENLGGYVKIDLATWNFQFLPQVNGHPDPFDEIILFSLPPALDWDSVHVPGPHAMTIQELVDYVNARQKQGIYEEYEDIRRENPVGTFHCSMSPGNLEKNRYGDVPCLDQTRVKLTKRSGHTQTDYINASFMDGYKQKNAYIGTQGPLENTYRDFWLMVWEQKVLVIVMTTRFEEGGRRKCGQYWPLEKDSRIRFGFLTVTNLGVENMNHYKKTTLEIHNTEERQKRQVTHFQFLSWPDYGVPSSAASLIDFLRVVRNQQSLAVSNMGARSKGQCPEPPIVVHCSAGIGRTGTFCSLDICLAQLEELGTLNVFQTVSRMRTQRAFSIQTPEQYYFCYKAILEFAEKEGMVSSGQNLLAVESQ
Sequence of Tyrosine-protein phosphatase non-receptor type 11 (Homo sapiens) (Q06124 whole entry, looked up): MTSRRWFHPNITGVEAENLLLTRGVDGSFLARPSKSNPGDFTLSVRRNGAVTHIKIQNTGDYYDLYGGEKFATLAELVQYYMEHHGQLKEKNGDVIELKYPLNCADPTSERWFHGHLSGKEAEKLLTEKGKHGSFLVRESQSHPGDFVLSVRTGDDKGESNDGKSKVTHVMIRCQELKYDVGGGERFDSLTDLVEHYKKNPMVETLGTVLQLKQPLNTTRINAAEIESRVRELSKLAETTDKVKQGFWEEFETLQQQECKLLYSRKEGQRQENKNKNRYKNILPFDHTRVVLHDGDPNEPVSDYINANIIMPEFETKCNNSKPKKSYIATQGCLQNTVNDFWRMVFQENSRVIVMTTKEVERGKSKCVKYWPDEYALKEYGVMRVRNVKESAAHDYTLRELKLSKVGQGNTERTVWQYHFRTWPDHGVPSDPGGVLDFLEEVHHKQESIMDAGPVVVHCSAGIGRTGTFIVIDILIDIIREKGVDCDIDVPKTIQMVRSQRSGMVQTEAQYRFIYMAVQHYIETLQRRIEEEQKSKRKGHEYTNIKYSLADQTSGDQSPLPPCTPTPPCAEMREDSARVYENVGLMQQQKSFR

Consider `NS(=O)(=O)C(F)(F)C(F)(F)C(F)(F)C(F)(F)C(F)(F)C(F)(F)C(F)(F)C(F)(F)F`, for which, in [1], the compound was called inactive.
Consider `ClC1=C(Cl)[C@]2(Cl)[C@@H]3[C@@H](Cl)[C@H]4O[C@H]4[C@@H]3C1(Cl)C2(Cl)Cl`, for which the result in assay [2] was inactive.
For the compound `Nn1cnnc1`, the call in assay [3] was inactive.
With `CC(C)C(=O)OCC(C)(C)C(OC(=O)C(C)C)C(C)C` (configuration not stated), the compound was classed as inactive in assay [4], in assay [2], in [5], in assay [6], in assay [7] and in assay [8]. For the same compound, the call in [9] was inactive.
For `Oc1ccc(C(c2ccc(O)cc2)(C(F)(F)F)C(F)(F)F)cc1`, the compound was classed as inactive in assay [10], in assay [11] and in assay [9].
Usually AC50 stands for the midpoint of the concentration-response curve, whichever way the signal moves. Turning to `O=C(O)C(F)(F)C(F)(F)C(F)(F)C(F)(F)C(F)(F)C(F)(F)C(F)(F)C(F)(F)C(F)(F)F`, the AC50 was 43.3 µM (active) in assay [2] and 15.8 µM (active) in [12].
In the case of `CN(C)c1nc(=O)n(C2CCCCC2)c(=O)n1C`, in assay [7], the compound was called inactive.
As for `CC#Cc1cc(C)nc(Nc2ccccc2)n1`, the compound was classed as inactive in assay [13].
As for `CCC(C)c1cc([N+](=O)[O-])cc([N+](=O)[O-])c1O` (configuration not stated), the result in assay [1] was inactive. In assay [12], the AC50 was 25 µM (active).
Regarding `Cc1cc(O)ccc1Cl`, the result in [6], in assay [14] and in [3] was inactive.
As for `Cc1cc2c3c(c1)C(c1ccccc1)=N[C@@H](NC(=O)c1ccncc1)C(=O)N3CC2`, the compound was called inactive in assay [1] and in [8].
Regarding `O=C(O)C(F)(F)C(F)(F)C(F)(F)C(F)(F)C(F)(F)F`, the result in assay [10], in [11], in [15], in assay [6], in assay [7] and in assay [14] was inactive. Moreover, the result in [16] and in assay [9] was inactive.
